Bioassay records deposited in PubChem by National Center for Advancing Translational Sciences (NCATS).
Shown are actives, neighbours in structure and some others; about 6.5% of the full set was active somewhere.
HCMV antiviral: human cytomegalovirus inhibition; HFF cells, HCMV-luciferase reporter, 72 h; stronger effect = lower value; activity change, negative = inhibition, % at 57.5 µM; hit rate 4.5% among 410,000; in the data active means activity change below about -60%; inconclusive means no clear call, values can overlap the other calls; inactive means above about -39%
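Inhibition of viral replication was scored as loss of reporter luminescence in HFFs infected with HCMV-luciferase (MOI 1 PFU/cell) for 72 h; compounds tested at 2 doses, normalized to buffer and Salinomycin controls.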
MARV entry inh: Marburg virus entry inhibition. AID 540276. Potency, µM (highest dose often 37.8 µM), without a hit: top-dose activity change, negative = inhibition, most hits filed as inhibitors. Marburg virus pseudotyped entry inhibition, cell reporter. hit rate 1.8% among 300,000; calls by dose curve; tested in HEK293 cells; further: potency means the concentration at half of the fitted maximal effect
VACV Venus inh: inhibitors of vaccinia virus (Venus reporter) | Vaccinia virus Venus reporter expression, fluorescence | Potency, µM (titrated, usually from 36.5 µM), without a hit: at the highest dose activity change, negative = inhibition, actives largely listed as inhibitors | hit rate 0.46% among 330,000 | AID 720580; calls by dose curve; tested in A549 cells; further: potency means the concentration at half of the fitted maximal effect; nearly all actives have a fitted effect of over 30% in size
Lassa entry inh: Lassa virus entry inhibition | Potency, µM (highest dose often 37.9 µM), without a hit: at the highest dose activity change, negative = inhibition, actives largely listed as inhibitors | hit rate 1.2% among 300,000 | Lassa virus pseudotype entry inhibition, cell reporter | AID 540256; calls by dose curve; tested in HEK293 cells; further: potency means the concentration at half of the fitted maximal effect; nearly all actives have a fitted effect of over 50% in size
VACV mCherry inh: inhibitors of vaccinia virus infection (mCherry reporter signal); Potency, µM (titrated, usually from 36.5 µM), for inactives: at the highest dose activity change, negative = inhibition, hits mostly inhibitors; Vaccinia virus mCherry reporter infection, fluorescence; AID 720579; hit rate 0.63% among 310,000; calls by dose curve; tested in A549 cells; further: potency means the concentration at half of the fitted maximal effect; nearly all actives have a fitted effect of over 35% in size
FMDV antiviral: antivirals against foot and mouth disease virus | Potency, µM (top dose mostly 57.9 µM), without a hit: top-dose activity change, negative = inhibition, actives largely listed as inhibitors | hit rate 1.2% among 410,000 | FMDV antiviral cell-based qHTS; calls by dose curve; tested in HEK293T cells; further: read-out not given here; potency means the concentration at half of the fitted maximal effect; nearly all actives have a fitted effect of over 45% in size
An asterisk follows results filed as active; i = inactive; ? = inconclusive; nt = no result given; [ ] = another dose, or the depositor's remark. On the % scale 0 is the no-effect control and ±100 the full control effect.

SMILES	HCMV antiviral	MARV entry inh	VACV Venus inh	Lassa entry inh	VACV mCherry inh	FMDV antiviral
Cc1ccc2nc(-c3ccc(Br)cc3)cc(C(=O)NCC3CCCO3)c2c1 (stereo unspecified)	-100*	nt	-17%	nt	i	7%
Cc1cc(C)c(S(=O)(=O)Nc2ccc3c(c2)CCC3)c(C)c1	-85*	7.3µM*	-16%	?	i	80%
CC1=C(C(=O)OCc2ccc(C)cc2)C(c2ccccc2F)CC(=O)N1 (stereo unspecified)	-18	?	-14%	?	-8%	0%
CCCS(=O)(=O)NCc1c(C)ncc2c1CCN(C(=O)/C=C/c1cccc(Cl)c1)C2	nt	nt	15%	nt	-7%	-11%
COc1ccc(CC(N)c2csc(Nc3nccc(C(F)(F)F)n3)n2)cc1 (stereo unspecified)	102	nt	-10%	nt	23%	-17%
Cc1ccc(S(=O)(=O)c2nc(S(C)(=O)=O)sc2N2CCCC2)cc1	-24	nt	nt	nt	nt	29%
COc1ccc(NC(=O)N2CCc3nc(-c4ccccc4)c4c(c3C2)CO[C@@H](C)C4)cc1	nt	6%[14.2 µM]	nt	nt	nt	nt
CC(=O)Nc1ccc(S(=O)(=O)N(C2=NCC(C)S2)c2ccccc2)cc1 (stereo unspecified)	nt	16µM*	-23%	?	nt	-12%
COC(=O)c1ccc(Nc2nccc3[nH]c(-c4cccc(C(F)(F)F)c4)cc23)cc1	4	nt	nt	nt	nt	nt
Cc1ccc(C(=O)c2cn(Cc3cc(C)ccc3C)c3nc(C)ccc3c2=O)cc1	-5	7.1µM*	-18%	?	-6%	-29%
CC(C)NC(=O)OC[C@@H]1CSCCS(=O)(=O)N1	-8	nt	nt	?	nt	nt
Cc1ccc2nc(N3CCCCCC3)c(CN(CC3CCCO3)C(=O)c3cncs3)cc2c1 (stereo unspecified)	nt	nt	-9%	nt	-17%	-12%
O=C1c2ccccc2CC[C@H]1CNCCc1ccc(O)cc1	nt	nt	nt	nt	nt	-6%
CCOC(=O)C1=C(c2ccccc2)NC(=O)NC1c1ccc(O)c(OCC)c1 (stereo unspecified)	-30	9%[46.1 µM]	-13%	-14%[46.1 µM]	-15%	-24%
COc1ccccc1NS(=O)(=O)c1cc(NC(=O)c2[nH]c(C)c(C(C)=O)c2C)ccc1N1CCOCC1	-90*	nt	nt	nt	nt	16%
Cc1ccc2c(c1)C1CN(C)CCC1N2C(=O)c1ccc(Br)o1 (stereo unspecified)	53	10%	-15%	9%	nt	0%
CCN(CC)CCNC(=O)c1ccc2c(=O)n(C3CCCC3)c(=S)[nH]c2c1	11	8.2µM*	nt	?	nt	-10%
CCCOc1ccc(C(=O)Nc2cc3nn(-c4ccc(CC)cc4)nc3cc2C)cc1	4	-22%[46.1 µM]	-20%	18%[46.1 µM]	-23%	31%
Nc1nn(-c2ccccc2)nc1C(=O)OCc1c(F)cccc1Cl	35	3%[46.1 µM]	-4%	-10%[46.1 µM]	3%	41%
CC(=O)C1CC[C@H]2C3CC[C@@H]4CC(O)CC[C@@]4(C)C3CC[C@]12C (stereo partly specified)	nt	nt	-17%	nt	-14%	-6%
C/C(=N\NC(=O)C1COc2ccccc2O1)c1ccc(C)o1 (stereo unspecified)	7	14%	-15%	23%	-16%	11%
Cc1ccc(C(=O)O[C@H](C(=O)O)[C@@H](OC(=O)c2ccc(C)cc2)C(=O)O)cc1 (tested in a mixture with another compound)	nt	-1%	nt	8%	nt	nt
CN(c1ccccc1)S(=O)(=O)c1ccc(C(=O)Nc2cccc(S(=O)(=O)N3CCOCC3)c2)cc1	-95*	nt	?	nt	?	?
O=C1C(Cl)=C(N2CCC(C(=O)O)CC2)C(=O)c2ccccc21	nt	nt	nt	nt	nt	35µM*
COc1cc(NC(=O)c2cc(C)nc3c2c(C)nn3-c2ccccc2Cl)cc(OC)c1	-66*	?	3%	-10%[46.1 µM]	-8%	?
SMILES	HCMV antiviral	MARV entry inh	VACV Venus inh	Lassa entry inh	VACV mCherry inh	FMDV antiviral
Cc1onc(-c2ccc(Cl)cc2)c1-c1ccnc(SCC(=O)Nc2cc(Cl)cc(Cl)c2)n1	-15	7.9µM*	-5%	?	-6%	-16%
Cc1ccc(S(=O)(=O)N2C[C@H]3C(=O)C[C@@H](c4ccccc4)N(S(C)(=O)=O)[C@H]3C[C@H]2c2ccccc2)cc1	-95*	nt	-5%	nt	13%	-1%
S=c1nc[nH]c2c1sc1nc(-c3ccccc3)c3c(c12)CCCC3	?	nt	?	nt	14µM*	-29%
COc1ccc(CCNC(=O)CSc2cn(CCNC(=O)c3cccc(C(F)(F)F)c3)c3ccccc23)cc1OC	?	?	?	?	?	22µM*
Cc1cc(Br)ccc1NC(=O)c1ccc(NS(=O)(=O)c2c(C)noc2C)cc1	-15	11%[46.1 µM]	9%	?	-7%	-22%
COc1ccc(N/C=C/C(=O)c2ccccc2)cc1	57	nt	nt	nt	nt	-80%
CN(C)c1ccc(/C=C/C=C2/C(=O)NC(=O)N(c3ccccc3)C2=O)cc1	-113*	?	-6%	?	7%	20µM*
CCOc1ccccc1C(=O)Nc1cnn(Cc2ccc(F)cc2)c1	-63*	?	-27%	-10%	?	-10%
CN1C(=O)N(c2ccccc2)[C@@H](Nc2nncs2)C1(C)C	nt	0%	nt	nt	nt	nt
Cc1nc(N2CCN(Cc3ccc4c(c3)OCO4)CC2)c2oc3ccccc3c2n1	-30	?	-25%	-28%	i	28µM*
COc1cccc(-c2cccc3c2NC(=O)C3(C)Cc2cccc(F)c2)c1 (stereo unspecified)	8	nt	4%	nt	7%	35µM*
CCCC(C(=O)Nc1c(C)cccc1C)N1C(=O)C(=O)c2ccccc21 (stereo unspecified)	-23	nt	nt	nt	nt	nt
COC(CNC(=O)c1ccc2c(c1)ncn2-c1cccc(F)c1)OC	-73*	6%	-1%	-11%	i	-6%
Cc1ccc(NC(=S)Nc2ccc(OC(F)F)c(Cl)c2)cc1Cl	-89*	?	?	-29%	-25%	-17%
Cc1cnc(C)c(Nc2nc(C(N)Cc3ccc(C(F)(F)F)cc3)cs2)n1 (stereo unspecified)	-25	nt	?	nt	11µM*	-27%
c1ccc2c(c1)ncn2CCn1cnc2ccccc21	-18	2%	nt	2%	nt	-5%
COc1ccc(-c2cnc3c(NC=O)cc(-c4cc(OC)c(OC)c(OC)c4)cn23)cc1OC	65	nt	-25%	nt	-12%	-17%
CC(NC(=O)c1ccc(NC(=O)c2nsc3ccccc23)cc1)c1ccccc1 (stereo unspecified)	53	nt	-13%	14%[46.1 µM]	-10%	-40%
Cc1ccc(O)c(NC(=O)CSc2n[nH]c(C)c2[N+](=O)[O-])c1	?	?	?	-17%[46.1 µM]	2.5µM*	-22%
COc1ccc(N(C(=O)CCC(=O)Nc2cc(C)on2)C(C(=O)NC2CCCC2)c2ccco2)cc1 (stereo unspecified)	-35	-2%[46.1 µM]	6%	2%	12%	25%
CCC(CC)C(=O)Oc1c(Sc2ccccc2[N+](=O)[O-])c(C)nn1C(C)(C)C	4	-27%	-16%	-7%	-28%	?
CCCCSCCCNC(=O)C1CCN(Cc2nc(-c3ccc(CC)cc3)oc2C)CC1	30	-13%[46.1 µM]	-8%	?	-21%	-21%
